# ± gives the standard deviation of the averaged measurements.
# Assays:
# Test in all cases: cell viability (% of vehicle); higher = less cytotoxic
# Details in all cases: 10 µM; 72 h
# [1] = system: HCI01 (cells of a triple-negative basal-like breast cancer xenograft)
# [2] = system: HCI03 (cells of an ER-positive luminal breast cancer xenograft)
# [3] = system: HCI09 (cells of a triple-negative luminal androgen receptor type breast cancer xenograft)
# [4] = system: HCI11 (cells of an ER-positive luminal breast cancer xenograft)
# [5] = system: HCI13 (cells of an ER-positive luminal breast cancer xenograft)
# [6] = system: HCI16 (cells of a triple-negative basal-like breast cancer xenograft)
# [7] = system: UCD52 (cells of a triple-negative basal-like breast cancer xenograft)
# [8] = system: WHIM2 (cells of a triple-negative basal-like breast cancer xenograft)
# [9] = system: WHIM30 (cells of a triple-negative basal-like breast cancer xenograft)
# 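Also: PDX cells carrying CMV promoter-driven luciferase, viability read as total photon flux per second by IVIS imaging following D-luciferin, vehicle control 0.1% DMSO.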
SMILES,cell viability [1],cell viability [2],cell viability [3],cell viability [4],cell viability [5],cell viability [6],cell viability [7],cell viability [8],cell viability [9]
CCN(CC)C(=O)C(C#N)=Cc1cc(O)c(O)c([N+](=O)[O-])c1 [Entacapone],121 ± 8.8,159,105 ± 2.4,80.8,98.77 ± 0.41,105,98.7 ± 14,192 ± 14,104 ± 7
O=C(O)c1ccccc1 [Benzoic Acid],143 ± 20,95.6,109 ± 25,104,70.3 ± 10,124,110 ± 8,127 ± 7.8,111 ± 15
CCC(C)(C)c1ccc(CC(C)CN2CC(C)OC(C)C2)cc1.Cl (stereo unspecified) [Amorolfine HCl],66.7 ± 39,129,88.4 ± 9.1,83.8,119 ± 36,119,58.3 ± 5.5,64.5 ± 32,166 ± 9.2
Cc1[nH]c(=O)c(C#N)cc1-c1ccncc1 [Milrinone],124 ± 0.28,117,96.6 ± 32,102,98 ± 13,94,90.5 ± 4.6,101 ± 10,106 ± 18
CCN(Cc1ccncc1)C(=O)C(CO)c1ccccc1 (stereo unspecified) [Tropicamide],112 ± 15,136,106 ± 11,101,136 ± 23,110,74.6 ± 14,91.4 ± 14,98.61 ± 0.95
CCCC(=O)Nc1ccc(OCC(O)CNC(C)C)c(C(C)=O)c1.Cl (stereo unspecified) [Acebutolol HCl],125 ± 5.8,123,102 ± 22,106,76.3 ± 3.2,156,97.1 ± 7,98.7 ± 8.9,131.6 ± 0.063
CN(CC/C=C1C2=CC=CC=C2C=CC3=CC=CC=C3\1)C.Cl [Cyclobenzaprine HCl],98.1 ± 17,95.1,73.5 ± 0.81,84.5,131 ± 4.4,92.3,76.4 ± 0.93,89.6 ± 14,89.9 ± 1.5
CN1CCCC1c1cccnc1.O=C(O)C(O)C(O)C(=O)O.O=C(O)C(O)C(O)C(=O)O (stereo unspecified) [Nicotine Difartrate],115 ± 7.3,107,126 ± 40,114,99.2 ± 3.9,98.7,100 ± 12,99.6 ± 9.8,121 ± 2.7
CCOc1nc2cccc(C(=O)OCc3oc(=O)oc3C)c2n1Cc1ccc(-c2ccccc2-c2nc(=O)o[nH]2)cc1 [Azilsartan Medoxomil],100 ± 6.8,162,107 ± 2.2,94.2,106 ± 14,124,111 ± 8.7,106 ± 18,127 ± 2.7
O=C(O)c1cccnc1 [Nicotinic Acid],97.2 ± 15,119,100 ± 20,87.3,112 ± 18,98.5,92.8 ± 2.8,84.3 ± 10,143.6 ± 0.45
Cc1cnc(NC(=O)C2=C(O)c3ccccc3S(=O)(=O)N2C)s1 [Meloxicam (Mobic)],104 ± 10,125,96.1 ± 18,102,124 ± 5,88.8,80.5 ± 6.5,94 ± 12,81.3 ± 13
CN(C)CCC=C1c2ccccc2COc2ccc(CC(=O)O)cc21.Cl [Olopatadine HCl],122 ± 18,130,101 ± 9.1,97.6,182 ± 38,99.1,81.6 ± 14,87.1 ± 13,108 ± 4.9
OCC1OC(Oc2ccc(O)cc2)C(O)C(O)C1O (stereo unspecified) [Arbutin],107 ± 28,127,100 ± 16,89.2,96.6 ± 4.9,131,103 ± 1.1,81.9 ± 9,84.3 ± 7.3
Cc1ccc(Nc2nccc(N(C)c3ccc4c(C)n(C)nc4c3)n2)cc1S(N)(=O)=O.Cl,166 ± 30,77.2,61.1 ± 13,85.4,110 ± 6.2,92,90.5 ± 2.9,152 ± 5.7,144 ± 6
CCOc1ccc(NC(C)=O)cc1 [Phenacetin],139 ± 6,136,96.9 ± 17,96.7,102 ± 3.9,122,82 ± 12,98.7 ± 10,94.4 ± 11
COC1C(O)CC(=O)OC(C)CC=CC=CC(OC2CCC(N(C)C)C(C)O2)C(C)CC(CC=O)C1OC1OC(C)C(OC2CC(C)(O)C(O)C(C)O2)C(N(C)C)C1O (stereo unspecified) [Spiramycin],133 ± 7.7,125,110 ± 12,116,78.9 ± 20,138,94.4 ± 1.5,149 ± 30,123 ± 5.8
CCCNC(=O)NS(=O)(=O)c1ccc(Cl)cc1 [Chlorpropamide],121 ± 28,113,73.9 ± 18,82.9,81.8 ± 25,105,92.5 ± 5.9,99.5 ± 14,104 ± 4.6
CC12CCC3c4ccc(O)cc4CCC3C1CCC2OC(=O)CCC1CCCC1 (stereo unspecified) [Estradiol Cypionate],168 ± 2.2,101,96.6 ± 4.5,93.1,180 ± 16,147,92 ± 6.5,110 ± 10,130 ± 12
CN(C)c1cc(NC(=O)CNC(C)(C)C)c(O)c2c1CC1CC3C(N(C)C)C(=O)C(C(N)=O)=C(O)C3(O)C(=O)C1=C2O (stereo unspecified) [Tigecycline],80 ± 10,121,95.8 ± 8.5,81.9,129 ± 23,120,96.7 ± 21,102 ± 22,129 ± 8.6

# From the supplement of paper PMC6992640
